Compounds with a hit are over-represented: about 4.8% of the library has one in this group of screens.
STAT1 activator: activators of IFN-gamma induced STAT1 signaling; NIH 3T3 STAT1-luciferase reporter, luminescence; 100% = IFN-gamma alone, no compound; activation (% of control), % at 5.5 µM; 200,000 tested, 2.6% active;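 active = activation above the screen-wide mean activation plus 3 SD, cut at about 130% in these data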;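 note: raw ratio to IFN-gamma control signal so 100% means no change and 0% no light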
APP 5'UTR act: activates APP 5'UTR luciferase reporter; SH-SY5Y APP 5'UTR luciferase reporter, luminescence; zero percent = DMSO vehicle wells; activation, % at 2 µM; 190,000 tested, 1% active;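 active = activation above a set limit, based on mean plus 3 SD of controls, cut at about 140% in these data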
Wee1 stabilizer: human Wee1 degradation inhibition, primary screen | 220,000 tested, 1.2% active | P30291 | reporter increase, % at 5 µM | HeLa Luc-Wee1K328M stability, luciferase luminescence; 100% = proteasome inhibitor MG132 effect;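 active = activation above the mean of all tested compounds plus 3 SD, set per screening run, cut at about 8.8% in these data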;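 note: cells exposed to compound for 20 h before luminescence read; 0% = DMSO alone and 100% = MG132 at 30 µM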
Target sequence (P30291 whole entry K328M): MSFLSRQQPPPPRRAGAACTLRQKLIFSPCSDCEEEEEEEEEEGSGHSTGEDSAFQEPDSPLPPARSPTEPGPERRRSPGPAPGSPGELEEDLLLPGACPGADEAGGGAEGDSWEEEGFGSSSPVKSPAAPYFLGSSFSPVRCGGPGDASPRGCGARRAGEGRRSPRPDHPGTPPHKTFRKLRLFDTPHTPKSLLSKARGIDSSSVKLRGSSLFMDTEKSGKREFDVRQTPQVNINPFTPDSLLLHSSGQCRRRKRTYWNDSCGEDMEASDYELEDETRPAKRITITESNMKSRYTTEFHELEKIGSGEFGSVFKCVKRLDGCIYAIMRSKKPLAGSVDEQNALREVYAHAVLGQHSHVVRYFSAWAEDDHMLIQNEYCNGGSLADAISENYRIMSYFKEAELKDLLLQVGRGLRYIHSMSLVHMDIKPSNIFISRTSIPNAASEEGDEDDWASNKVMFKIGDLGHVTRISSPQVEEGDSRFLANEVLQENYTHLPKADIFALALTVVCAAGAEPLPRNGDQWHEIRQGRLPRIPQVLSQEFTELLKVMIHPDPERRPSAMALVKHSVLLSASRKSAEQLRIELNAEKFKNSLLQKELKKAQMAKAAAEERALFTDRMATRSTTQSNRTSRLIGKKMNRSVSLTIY
APP 5UTR inh: APP translation inhibition; 190,000 tested, 0.82% active; AID 1285; SH-SY5Y APP 5'UTR-luciferase reporter, luminescence; inhibition, % at 2 µM;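 active = inhibition above a set limit, derived from the sample mean plus 3 SD, cut at about 45% in these data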
NF-kB neuron act: NF-kB expression increase, human neuronal cells. NF-kB reporter expression; hits give high values. fold change at 12.5 µM. 190,000 tested, 1.6% active. AID 1239; in the data active = fold change above about 3.3
Hsp70 act: switches on Hsp70 transcription | 200,000 tested, 0.04% active | AID 1203 | activation, % at 10 µM | HeLa Hsp70 promoter luciferase reporter, luminescence; scaled: vehicle 0, proteasome-inhibitor control 100%;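 active = activation above the mean across all tested compounds plus 3 SD, cutoff set per campaign, cut at about 5.5% in these data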;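 note: 100% = MG132 at 30 µM as the positive control and 0% = DMSO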
The depositor's hits bear a star; nt = no result shown.

SMILES	STAT1 activator	APP 5'UTR act	Wee1 stabilizer	APP 5UTR inh	NF-kB neuron act	Hsp70 act
CC1(C)CC(=O)c2ccc(OCc3ccc([N+](=O)[O-])cc3)cc2O1	nt	nt	3.5	nt	nt	nt
O=C(Nc1ccc(-c2noc(COc3ccccc3Cl)n2)cc1)c1ccco1	131.7*	76.2	3.9	-76.2	1.87	-0.1
C/C(=N\OCc1ccc(C#N)cc1)c1ccccc1	142.0*	93.8	0.8	-93.8	2.64	0.0
O=C(/C=C/c1ccc(Cl)cc1)NC(=S)Nc1ccc(NC(=O)c2ccco2)cc1	115.3	-81.3	-3.1	81.3*	1.24	-0.2
COC(=O)C1=C2SCC(=O)N2C(N)=C(C#N)C1	nt	nt	11.8*	nt	nt	nt
Cc1nc(NC(=O)COC(=O)C(NC(=O)c2ccco2)C(C)C)c(Cl)cc1Cl (configuration not stated)	97.0	-7.6	1.2	7.6	1.1	-0.1
COC(=O)Cc1ccc(NC(=O)c2ccc(C)c(C)c2)cc1	132.8*	21.2	6.4	-21.2	3.92*	0.1
COc1ccc2c(c1OC)C(=O)N1c3ccccc3C(=O)N(c3ccccc3F)C21 (configuration not stated)	55.3	-40.5	0.0	40.5	0.38	-0.1
CC(NC(=O)c1ccccc1)c1nnc(SCc2nc3ccccc3c(=O)[nH]2)n1C (configuration not stated)	101.5	-6.2	8.8*	6.2	0.95	0.1
CC(C)(C)c1cc(-c2n[nH]c(=S)n2-c2ccccc2F)n[nH]1	nt	nt	-2.5	nt	nt	nt
N/C(=N\OC(=O)c1ccc(Cl)cc1Cl)c1cccnc1	128.6*	131.0	6.3	-131.0	6.31*	0.2
N/C(=N\OC(=O)c1cc(Cl)ccc1Cl)c1ccccn1	115.4	171.5*	-2.0	-171.5	3.01	-0.4
Cc1ccc2nc(N/N=C/c3ccco3)cc(C)c2c1	138.4*	100.9	3.0	-100.9	3.19	0.0
CNC(=S)N1N=C(c2ccc(C)cc2)CC1c1ccc(Br)cc1 (configuration not stated)	110.4	30.7	2.6	-30.7	3.43*	0.0
Clc1cccc(CSc2ccc(-c3ccco3)nn2)c1	109.6	21.8	3.5	-21.8	1.19	0.0
CSc1nc(N(C)C)nc(N(C#N)CCOC(C)=O)n1	109.0	-20.0	0.7	20.0	1.2	-0.2
CCC(=O)Nc1ccccc1C(=O)OCC(=O)c1ccc2ccccc2c1	108.1	0.8	-0.8	-0.8	0.51	-0.1
COc1ccc2nc3oc(C(=O)Nc4ccc(OC)c(OC)c4)cc3cc2c1	104.7	5.9	8.9*	-5.9	1.05	-0.7
COC(=O)C1CCN(C(=O)CSc2nc3ccc(OC)cc3[nH]2)CC1	98.8	1.8	-1.8	-1.8	1.06	0.3
Cc1ccc(C)c(OCc2nnc(NC(=O)c3ccc4c(c3)OCO4)s2)c1	nt	nt	10.7*	nt	nt	nt
CCOC(=O)c1nn(-c2ccc(Br)cc2)cc1C(=O)c1cccc2ccccc12	110.7	6.6	1.1	-6.6	6.4*	-0.3
O=C(Nc1ccon1)c1ccc(N2CCCCC2)c([N+](=O)[O-])c1	150.1*	133.3	7.9	-133.3	3.22	0.2
O=C(NCCC1=CCCCC1)c1ccc(Cl)cc1	98.8	228.3*	-0.2	-228.3	5.55*	-0.3
O=C(/C=C/Nc1ccccc1)c1ccccc1	69.5	172.1*	4.2	-172.1	9.06*	-0.4
COc1ccc(CCNC(=S)N2CCC(C(=O)c3ccc(F)cc3)CC2)cc1OC	96.8	-47.7	0.1	47.7*	0.95	-0.3
SMILES	STAT1 activator	APP 5'UTR act	Wee1 stabilizer	APP 5UTR inh	NF-kB neuron act	Hsp70 act
CCNC(=S)N1CCN(S(=O)(=O)c2ccc(C)c(C)c2)CC1	90.0	14.1	2.3	-14.1	1.12	-0.2
O=C(Nc1cc2c(cc1Br)OCCO2)c1cccs1	119.5	43.1	-1.3	-43.1	2.22	0.0
O=C(OCc1ccccc1)N1CCCC1/C=C/CN1CCOCC1 (configuration not stated)	96.5	-63.0	5.3	63.0*	1.22	-0.3
CCOC(=O)c1sc(NC(=O)CSc2ccccn2)c(C#N)c1C	103.6	2.5	-1.0	-2.5	3.75*	-0.2
CCOC(=O)c1sc(NC(=O)Nc2ccc(Cl)cc2)cc1C	102.8	37.5	-1.4	-37.5	1.27	-0.4
O=C(NC1(C(F)(F)F)N=C(c2ccccc2)NC1=O)c1ccc(Cl)cc1Cl (configuration not stated)	97.2	-9.2	1.5	9.2	1.54	-0.1
Cc1ccc(C(=O)Nc2nccs2)cc1	106.0	90.6	1.6	-90.6	3.54*	0.1
Cc1cccc(NC(=O)CSc2nccn2C)c1	108.2	-1.8	3.7	1.8	nt	-0.2
CCn1c(C)nc2cc(C(=O)N/N=C/c3ccccc3C)ccc21	143.2*	95.6	-1.3	-95.6	3.91*	0.2
CCC(=O)Nc1cccc(NC(=S)NC(=O)c2ccc(Cl)cc2Cl)c1	122.4	19.5	-0.2	-19.5	1.26	0.1
CC(=O)Nc1cccc(OCCCOc2ccc([N+](=O)[O-])cc2)c1	nt	nt	3.9	nt	nt	nt
N#CCSc1nc2ccccc2o1	nt	nt	-1.8	nt	nt	nt
N#Cc1cc2c(ccc3ccccc32)oc1=O	104.9	-1.3	-2.8	1.3	1.07	-0.1
COc1ccccc1CCNC(=O)NC1CCCCC1	115.7	-2.7	9.7*	2.7	1.53	0.3
O=C1CC(CCC(=O)NC2CC2)c2ccccc2N1 (configuration not stated)	94.5	1.6	9.0*	-1.6	0.96	0.1
Cc1cc(C(=O)Nc2cccc(C(=O)O)c2)oc1C	49.2	-1.7	-1.3	1.7	7.04*	-0.4
CCOC(=O)c1cnc2c(F)ccc(F)c2c1Sc1ccccc1	nt	nt	-1.1	nt	nt	nt
CCOC(=O)c1ccc(N/C=C/C(=O)C(C)(C)C)cc1	135.7*	98.5	0.2	-98.5	4.23*	0.1
Cc1csc2nc(CSc3nc4ccccc4o3)c(Br)n12	145.5*	132.3	5.6	-132.3	2.75	0.0
Clc1ncccc1-c1nnn(-c2ccccc2Br)n1	121.0	6.1	-0.8	-6.1	1.68	0.1
O=C(Nc1cccnc1Cl)c1cc([N+](=O)[O-])ccc1Cl	103.8	29.7	-1.3	-29.7	1.05	-0.3
COc1ccccc1N(CC(O)COc1c(C)cc(C)cc1C)S(=O)(=O)c1ccccc1 (configuration not stated)	102.4	-12.3	-0.5	12.3	1.16	-0.3
COc1ccc(O)c(/C=N/Nc2nc3ccccc3[nH]2)c1	121.8	35.4	1.6	-35.4	1.92	0.0
